Compound activity deposited in PubChem BioAssay by National Center for Advancing Translational Sciences (NCATS).
D2 PAM-1 – potentiates the human D2 dopamine receptor allosterically; P14416; DiscoveRx D2 beta-arrestin cells, luminescence, 90 min; 100% = 57 uM dopamine signal; potentiation, % (test concentration not listed); hit rate 0.23% among 360,000; in the data active means potentiation above about 50%
Target sequence (P14416 whole entry, looked up): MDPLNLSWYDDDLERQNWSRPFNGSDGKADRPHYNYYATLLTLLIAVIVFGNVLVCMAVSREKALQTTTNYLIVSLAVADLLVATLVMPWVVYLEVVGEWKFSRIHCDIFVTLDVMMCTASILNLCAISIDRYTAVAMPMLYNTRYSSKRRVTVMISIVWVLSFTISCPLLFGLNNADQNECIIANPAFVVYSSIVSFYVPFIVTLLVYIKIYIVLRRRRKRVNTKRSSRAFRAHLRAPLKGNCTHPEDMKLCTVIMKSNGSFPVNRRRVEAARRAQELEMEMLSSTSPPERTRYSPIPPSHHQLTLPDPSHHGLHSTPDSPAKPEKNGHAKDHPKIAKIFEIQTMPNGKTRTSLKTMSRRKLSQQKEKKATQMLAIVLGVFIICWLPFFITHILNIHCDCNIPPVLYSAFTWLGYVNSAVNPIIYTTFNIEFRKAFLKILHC
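PathHunter beta-arrestin assay in DiscoveRx D2 cells. Compounds were added with an EC20 of dopamine (50 nM final) for 90 min at 37 deg C. Luminescence was read 1 h after detection reagent, with 57 uM dopamine as the EC100 control.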
D2 ag-1 – agonists of human D2 dopamine receptor (beta-arrestin); activation, % (no concentration beside the values); DiscoveRx PathHunter D2 beta-arrestin, luminescence, 90 min; 100% = 57 uM dopamine signal; AID 624465; hit rate 0.084% among 360,000; in the data active means activation above about 40%
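Agonist mode: compounds alone added to overnight-plated D2 PathHunter cells for 90 min at 37 C, with 57 uM final dopamine (EC100) defining full response. Beta-arrestin recruitment detected by chemiluminescent reagent, read after 1 h at ambient temperature.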
D2 ag-2 – agonists of human D2 dopamine receptor. HEK293 T-REx D2 cells, calcium flux agonist mode. activation, % at 2 µM. hit rate 0.53% among 340,000;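 active means activation over 3 SD above normal in the single-dose calcium agonist read, cut at about 30% in these data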
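Agonism scored from kinetic calcium signal (1 read/sec, 180 s) following compound pin transfer, after a 10 s baseline. Cells: HEK293 Trex line expressing inducible D2 receptor coupled to calcium, dye-loaded after overnight culture at 30 C.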
D2 antagonist – D2 dopamine receptor (human) antagonism; AID 485344; inhibition, % at 10 µM; hit rate 2% among 340,000; HEK293 TREx D2 cells, calcium flux, dopamine EC80; in the data active means inhibition above about 30%; inactive means below that, where a call was filed
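Overnight-induced (tetracycline, 30 C) HEK293 T-REx cells carrying force-coupled D2 receive a no-wash calcium dye, then compound, then EC80 dopamine at 180 s; signals are read kinetically throughout.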
D2 PAM-2 – positively modulates the human D2 dopamine receptor allosterically | HEK293 T-REx D2, calcium flux, EC20 dopamine potentiation | potentiation, % at 10 µM | P14416 | hit rate 0.34% among 340,000;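 active means potentiation over 3 SD above the plate norm, cut at about 30% in these data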
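Tetracycline-induced HEK293 T-REx cells force-coupled to calcium signalling expressed D2; compounds were pin-added after a 10 s baseline, read kinetically 180 s, then an EC20 dopamine challenge followed with a further 180 s calcium read.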
Hits are given with their value; i = inactive; ? = inconclusive; nt = no result given; ! = not active in a repeat. This is a sample that favours compounds with a hit; in the whole collection about 2.4% have one here.

SMILES	D2 PAM-1	D2 ag-1	D2 ag-2	D2 antagonist	D2 PAM-2
CC12CCC(C(=O)N(CSC(=S)N/N=C\c3ccccc3Cl)C1=O)C2(C)C (stereo not drawn)	i	i	i	i	i
COc1cccc(/C(O)=C2/C(=O)C(=O)N(c3ccccn3)C2c2ccc(OC)c(OC)c2)c1 (stereo not drawn)	i	i	i	32	i
O=C(/C=C/c1ccco1)NCC1OCCc2ccccc21 (stereo not drawn)	i	i	i	31	i
Nc1ccc(SCC(=O)Nc2cccc([N+](=O)[O-])c2)cc1	i	i	nt	nt	nt
O=C(Cc1cccc([N+](=O)[O-])c1)NCc1nc2cccnc2n1Cc1ccc(F)cc1	nt	nt	i	nt	i
CCc1cc2ccc(OC)cc2nc1SCC(=O)Nc1cc(C)on1	i	i	i	i	i
Cc1ccc(C(=O)N/C(=C\c2cccs2)C(=O)N2CCN(C)CC2)cc1C	i	i	i	i	i
O=C(Nc1c(C(=O)N2CCCCC2)cnn1-c1ccccc1)c1ccccc1F	i	i	i	i	i
CCN1C(=O)c2cccc3c(S(=O)(=O)N4CCNCC4)ccc1c23	i	i	nt	nt	nt
CC(Oc1ccccc1)C(=O)NC1CCN(Cc2ccccc2)CC1 (stereo not drawn)	i	i	i	42.2	i
COc1ccc(NC(=O)c2ccc(Br)c(S(=O)(=O)N3CCOCC3)c2)cc1	i	i	i	i	33
O=S(=O)(c1ccc(F)cc1)N1CCC(N2CCCCCC2)CC1	i	i	i	42.0	i
COc1ccc(CNC(=O)CCn2nc(C)c3c(C)n(-c4ccccc4)nc3c2=O)cc1OC	nt	nt	i	nt	i
CCc1cc2cc3c(cc2nc1SCC(=O)Nc1cc(C)on1)OCO3	i	i	i	32	i
COc1cccc(C(=O)NCCNC(=O)c2ccco2)c1	i	i	i	i	i
CC1CCN(C(=O)Cn2cnc3c2c(=O)n(C)c(=O)n3C)c2ccccc2S1 (stereo not drawn)	i	i	i	45	i
COc1ccc(C(=O)N2CCN(S(=O)(=O)c3ccc(Cl)cc3)CC2)cc1S(=O)(=O)N1CCOCC1	i	i	nt	nt	nt
Cc1ccc(NC(=O)Cn2nnc(-c3nc(-c4ccc(Cl)cc4)no3)c2N)cc1C	nt	nt	i	nt	i
COc1ccc(S(=O)(=O)N(C)C)cc1NC(=O)c1ccc2c(c1)NC(=O)C(C)S2 (stereo not drawn)	i	i	i	76.6	i
CCCCN1C(=O)C(O)=C(C(C)=O)C1c1ccccc1 (stereo not drawn)	i	i	i	i	i
Cc1n[nH]c(C)c1N1C(=O)c2cccc3c(N4CCCCCC4)ccc(c23)C1=O	i	i	83.9	i	i
O=C(O)c1cc(N/N=C/c2ccc(N3CCOCC3)s2)ccc1Cl	i	i	i	i	i
Cc1ccc(N=c2c([N+](=O)[O-])nn(-c3ccc4c(c3)OCCO4)n2O)cc1F	57.6	?	i	i	i
O=C(COc1ccc(S(=O)(=O)NC2CCCCC2)cc1Cl)NCC1CCCO1 (stereo not drawn)	i	i	i	i	i
O=C(c1ccccc1)N1CCCCC(Cl)C1=O (stereo not drawn)	i	i	i	31	i
SMILES	D2 PAM-1	D2 ag-1	D2 ag-2	D2 antagonist	D2 PAM-2
COc1cccc(C(=O)Nc2nc(-c3nnn(-c4cccc(Cl)c4C)c3C)ns2)c1	nt	nt	i	nt	i
CCn1cc2nc(SCC(=O)Nc3cccc(Cl)c3C)n(Cc3ccc(Cl)cc3)c(=O)c2n1	nt	nt	i	nt	i
N/C(=N\N=C/c1ccc(F)cc1)N/N=C\c1ccc(F)cc1	i	i	i	40	i
CCOc1ccc(NS(=O)(=O)c2ccc3[nH]cc(C(=O)NCCc4ccccc4)c(=O)c3c2)cc1	nt	nt	i	nt	i
O=C1CCC(c2ccccc2)N1C(=O)c1cccnc1 (stereo not drawn)	i	i	i	i	38
Cc1cc(OCC(=O)Nc2sc3c(c2C#N)CC(C)(C)NC3(C)C)c(C(C)C)cc1Cl	i	i	i	34	i
Cc1nc(Nc2cccc(O)c2)c2oc3ccccc3c2n1	i	i	i	33	i
CCC1CCCCN1CCCNC(=O)c1cc2c(=O)oc3ccc(C)cc3c2s1 (stereo not drawn)	i	i	i	36	i
O=C(NCCCN1CCOCC1)c1cccc(S(=O)(=O)N2CCN(c3ccccc3)CC2)c1	i	i	i	i	i
COc1ccc(OC)c(-n2c(-c3cccc(O)c3)n[nH]c2=S)c1	i	i	i	i	36
COc1ccc(Cl)cc1C(=O)O/N=C(\N)c1ccccn1	62.5!	?	i	i	i
CCN1C(=O)C(CC(=O)Nc2ccc(OC)cc2)N(CCCN2CCN(c3ccc(F)cc3)CC2)C1=S (stereo not drawn)	i	i	i	57	nt
CC12CCC(C(=O)N(CSC(=S)N/N=C\c3ccccc3)C1=O)C2(C)C (stereo not drawn)	i	i	i	32	i
